Screening results from PubChem.
Shown are actives, neighbours in structure and some others; about 8.3% of the full set was active somewhere.
MARV entry inh = inhibitors of Marburg virus binding or cell entry; Marburg virus pseudotyped entry inhibition, cell reporter; Potency, µM (doses to about 37.8 µM), actives largely listed as inhibitors; hit rate 1.8% among 300,000; AID 540276; calls by dose curve; tested in HEK293 cells
HCV inh = blocks hepatitis C virus. Potency, µM (titrated, usually from 41.8 µM), hits mostly inhibitors. Huh7.5.1 HCVcc-Cre infection, luciferase reporter, 44 h. hit rate 3.4% among 340,000
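Seed cells (1,000/well) for 4 h; treat with compound and infect with HCVcc-Cre, moi about 0.5. Incubate 44 h, then detect luciferase activity.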
HCMV antiviral = human cytomegalovirus inhibition; activity change, negative = inhibition, % at 57.5 µM; HFF cells, HCMV-luciferase reporter, 72 h; active compounds read low; hit rate 4.5% among 410,000; in the data active means activity change below about -60%; inconclusive means no clear call, values can overlap the other calls; inactive means above about -39%
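Two compound doses tested in HFFs infected with HCMV-luciferase, MOI 1 PFU/cell, 72 h at 37C. Lysate luminescence read with OneGlo; data normalized against buffer-only and 10uM Salinomycin inhibitor controls.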
Giardia FBPA inh = inhibitors of Giardia lamblia fructose-1,6-bisphosphate aldolase; purified Giardia FBPA; hit rate 0.71% among 290,000; AID 2451; Potency, µM (series often up to 59.6 µM), most hits filed as inhibitors; A8B2U2; further: nearly all actives have a fitted effect of over 55% in size
Target sequence (A8B2U2 whole entry, looked up): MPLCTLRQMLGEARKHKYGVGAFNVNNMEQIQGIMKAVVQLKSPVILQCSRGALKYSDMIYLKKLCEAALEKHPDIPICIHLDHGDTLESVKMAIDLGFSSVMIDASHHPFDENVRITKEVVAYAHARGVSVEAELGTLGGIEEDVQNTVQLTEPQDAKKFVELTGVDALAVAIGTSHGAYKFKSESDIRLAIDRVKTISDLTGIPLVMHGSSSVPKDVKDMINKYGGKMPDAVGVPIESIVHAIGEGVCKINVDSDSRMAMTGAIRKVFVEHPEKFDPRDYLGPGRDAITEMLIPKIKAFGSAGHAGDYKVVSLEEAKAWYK
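40 nM FBPA preincubated 10 min at RT with compound (up to 57.5 uM final), then substrate plus GAPDH/TPI/NAD/arsenate coupling and diaphorase/resazurin added. Fluorescence read after 20 min at RT, 525/598 nm.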
LASV entry inh = Lassa virus entry inhibition; Lassa virus pseudotype entry inhibition, cell reporter; AID 540256; hit rate 1.2% among 300,000; Potency, µM (doses to about 37.9 µM), actives largely listed as inhibitors; calls by dose curve; tested in HEK293 cells; further: nearly all actives have a fitted effect of over 50% in size
FMDV antiviral = foot and mouth disease virus antiviral activity. FMDV antiviral cell-based qHTS. Potency, µM (top dose mostly 57.9 µM), usual class: inhibitors. hit rate 1.2% among 410,000. AID 1159524; calls by dose curve; tested in HEK293T cells; further: read-out not given here; nearly all actives have a fitted effect of over 45% in size
Numbers stand for hits; i = inactive; ? = inconclusive; nt = not tested or not shown; ! = a repeat was not active. Unless noted, the call rests on the fitted dose curve; in most records, active means well fitted curve in the direction sought with a large enough effect; inconclusive means small, poorly fitted or top-dose-only effect, or another doubt; inactive means no such curve, though single readings can be large; an effect the other way counts as inactive or inconclusive.

SMILES | MARV entry inh | HCV inh | HCMV antiviral | Giardia FBPA inh | LASV entry inh | FMDV antiviral
COC1CCN(C(=O)c2ccc(OC3CCN(CCc4ccccc4)CC3)cc2)CC1 | i | i | i | i | i | i
OCCC1CN(Cc2c(O)ccc3ccccc23)CCN1CCc1ccccc1 (stereo unspecified) | i | i | i | 20µM | i | i
COc1ccc(Cc2nc3ccc(C(=O)N4CCN(C)C(C)C4)cc3o2)cc1OC (stereo unspecified) | ? | ? | -63.9 | i | ? | ?
CC(=O)Nc1nc(-c2ccccc2)nc(-c2ccccc2OC(C)=O)n1 | i | 2.8µM | i | i | ? | nt
CCCCn1c(C)c(C(=O)OCC)c2c(CN3CCOCC3)c(O)ccc21 | ? | 25.1µM | i | i | ? | i
CCOC(=O)c1ccc2c(c1)nc(C1CCN(S(=O)(=O)c3cccs3)CC1)n2CC | ? | 6.31µM | ? | i | ? | nt
COc1cc(CNCCCN2CCOCC2)cc(Br)c1OCC(=O)N1CCCCC1 | ? | ? | i | i | i | i
Clc1ccc(Cn2ccc(-c3ccc4c(c3)OCO4)n2)cc1Cl | i | 25.1µM | i | i | ? | i
Cc1ccc2[nH]c3c(c2c1)CCCC3NC(=O)CCl (stereo unspecified) | 5.6µM | ? | nt | i | 8.9µM | i
CCN(C(=O)CCS(=O)(=O)c1cc2c(cc1C)NC(=O)CO2)c1cccc(C)c1 | nt | nt | -102.9 | nt | i | i
Cc1cccc(NC(=O)c2ccc(F)c(S(=O)(=O)NCc3ccco3)c2)c1 | nt | ? | i | nt | nt | i
CN([C@@H](Cc1ccc(OS(=O)(=O)c2cccc3cnccc23)cc1)C(=O)N1CCN(c2ccccc2)CC1)S(=O)(=O)c1cccc2cnccc12 | ? | 2.82µM | nt | i | ? | i
Cc1cccc(NC(=O)CSc2nnc(CNC(=O)c3ccc(S(=O)(=O)N(C)C)cc3)n2-c2cccc(C)c2)c1 | i | ? | i | i | 14µM | i
O=C(OCC(=O)N1CCCc2ccccc21)c1cnc(Cl)c(Cl)c1 | i | 5.01µM | i | i | nt | i
CCOC(=O)N1CCC(n2c(SCC(=O)Nc3nccs3)nc3ccsc3c2=O)CC1 | ? | i | -90 | i | ? | i
CCn1c(SCC(=O)N2CCN(c3ccccc3)CC2)nnc1-c1cc2cc(Cl)ccc2o1 | i | ? | -80 | i | i | i
CC(=O)N[C@@H](C)C(=O)NCC1Cc2cc(C)cc(-c3cnccn3)c2O1 (stereo partly specified) | nt | nt | nt | nt | nt | i
Cn1c(N=Nc2ccccc2)nc2ccccc21 | ? | ? | i | i | ? | i
Cc1nnc(NC(=O)CSc2nc(C(C)C)nc3ccccc23)s1 | i | ? | ? | i | ? | nt
C[n+]1ccccc1/C=C/c1cc(Br)ccc1O | nt | ? | i | i | nt | i
CCN(CC)CCn1c2c(c(SCC(=O)Nc3cccc(C(F)(F)F)c3)nc1=O)CCC2 | nt | nt | i | nt | i | i
CCC(=O)N(CCC(c1ccc(C)cc1)c1ccco1)Cc1ccco1 (stereo unspecified) | ? | 11µM | i | i | ? | i
Nc1nc(-c2ccccc2)c(N=Nc2ccccc2Cl)s1 | ? | 11.2µM | i | i | i | i
Cc1occc1C(=O)N/N=C/c1ccc(Cl)c([N+](=O)[O-])c1 | 3.98µM | ? | -63.0 | i | i | i
C[C@H](CO)N1C[C@H](C)[C@@H](CN(C)C(=O)Nc2ccc3c(c2)OCCO3)OCc2cn(nn2)CCCC1=O | nt | nt | i | nt | nt | nt
SMILES | MARV entry inh | HCV inh | HCMV antiviral | Giardia FBPA inh | LASV entry inh | FMDV antiviral
O=C(NCCOC(=O)c1ccc(C(=O)OCCNC(=O)c2cccnc2)s1)c1cccnc1 | i | 22.4µM | i | nt | i | i
O=c1c2nc(Br)n([C@@H]3O[C@@H]4CO[P@@](O)(=S)O[C@H]4[C@H]3O)c2nc2[nH]c(-c3ccccc3)cn12 | nt | nt | nt | i | nt | nt
CN(C)c1ccc(C(=O)OCC(=O)NCCNC(=O)COC(=O)c2ccc(N(C)C)cc2)cc1 | ? | i | i | nt | i | i
CCOC(=O)/C(=C\c1ccc(Cl)cc1)c1nc2sc(C)c(C)c2c(=O)[nH]1 | ? | ? | -75 | i | ? | 10µM
CCN(CC)C1CCN(C(=O)c2ccc(OC3CCN(CCc4ccccc4)CC3)cc2)C1 (stereo unspecified) | nt | 7.08µM | i | i | nt | i
CCN1CCC(N2CCN(c3ccc(Cl)cc3)CC2)CC1 | nt | i | nt | i | nt | i
COc1cccc(Cn2c(=O)c(-c3cccs3)nc3cnc(N4CCNCC4)nc32)c1 | nt | nt | nt | i | nt | i
CCCCN(C(=O)CSc1nnc(Nc2ccc(C)c(C)c2)s1)c1c(N)n(Cc2ccccc2)c(=O)[nH]c1=O | ? | 10µM | i | i | ? | i
N#Cc1cccc(NC(=O)N2CC[C@@]3(CCCN(C(=O)c4cccc(F)c4)C3)C2)c1 | nt | nt | nt | i | nt | i
Cc1cc(CNC(=O)[C@]2(C(F)(F)F)C[C@H](CCC3CCCCC3)CCCO2)nn1C | nt | nt | nt | i | nt | nt
COC(=O)C1=C(C)N(Cc2ccccc2)C(=NCCc2cccnc2)NC1c1ccc(Br)cc1 (stereo unspecified) | i | nt | nt | nt | ? | nt
CCc1cc(-c2n[nH]c(C)c2-c2ccc3c(c2)OCCO3)c(O)cc1O | nt | nt | nt | i | nt | ?
CCN(CC)CCN(C(=O)c1c(F)cccc1F)c1nc2cc(C)cc(C)c2s1 | nt | 10µM | i | i | nt | i
O=C1c2ccccc2C(=O)N1CCc1nc2ccccc2c(=O)n1Cc1ccco1 | i | i | i | i | i | 28µM
Cc1ccc(-c2csc(NC(=O)C[n+]3cc(-c4ccc(C)cc4)n4c3CCC4)n2)cc1 | i | 3.55µM | i | i | i | i
Cc1occc1C(=O)N/N=C/C=C\c1ccccc1[N+](=O)[O-] | i | ? | -75.0 | i | i | i
Cc1c2cnn(CC(=O)N3CCN(c4ccccc4)CC3)c(=O)c2c(C)n1Cc1ccc(F)cc1 | i | nt | i | nt | i | i
COc1cc(C2C(C#N)=C(N)Oc3cc(O)ccc32)cc(OC)c1OC (stereo unspecified) | 1.83µM | i | -89.1 | i | ? | nt
CC1CCN(c2ccc(C(=O)NCc3ccco3)cc2[N+](=O)[O-])CC1 | ? | ? | i | i | 6.5µM | i
CCOc1ccc(CN(CCO)CCO)cc1[N+](=O)[O-] | i | i | -68 | i | i | i
CCS(=O)(=O)c1ncc(Cl)c(C(=O)N2CCN(c3cccc(Cl)c3)CC2)n1 | 5.6µM | nt | -101 | nt | ? | 14µM
Cc1ccc(C)c(Nc2nc3nonc3nc2N2CCOCC2)c1 | i | i | i | i | i | i
COc1ccc(-c2cc3nc[nH]c(=O)c3s2)cc1 | i | i | i | i | ? | i
Cc1ccc(C)c(N2CCN(C(=O)C3CCCCN3S(=O)(=O)c3ccc(F)cc3)CC2)c1 (stereo unspecified) | 10µM! | ? | i | i | i | 32µM
COc1ccc(C(=O)N2CCc3ccc(NC(=O)c4ccccn4)cc3C2)cc1F | nt | 11.2µM | -89.5 | i | nt | ?
CCCOc1ccccc1C(=O)Nc1ccc(S(=O)(=O)N2CCN(C)CC2)cc1 | nt | 22.4µM | i | i | nt | i
CCc1nc2cc(C(=O)N(C)CC3CCCN(C)C3)cc(NC(=O)c3ccccc3OC)c2n1C (stereo unspecified) | nt | nt | nt | nt | nt | i
